# In PubChem BioAssay AID651821 (The Scripps Research Institute Molecular Screening Center, 2012):
# The whole screen tested about 370,000 compounds, of which about 4,700 (1.3%) were called active. For the sample, actives were picked, then their nearest neighbours and some compounds at random. Unmarked numbers belong to inactive results.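 How the source made its calls: active means inhibition above the plate cutoff, the mean of all test compounds on that plate plus 3 SD (cut at about 35% in these data); inactive means the rest.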
# Test: small molecules binding CAG repeat RNA – biochemical, fluorescence, primary screen (AID 651821);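 further: 0% = DMSO alone and 100% = 100 µM mitoxantrone as full dye displacement; higher means more dye released from RNA so lower well fluorescence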
# Details: r(CAG) RNA repeat, TO-PRO-1 dye displacement fluorescence; at 3 µM; active compounds read high
row,SMILES,inhibition
1,CC(=O)C1=C(C)N(Cc2ccccc2)C(=S)NC1c1cccc(Br)c1 (centres undefined),3.69%
2,Cc1ccc(S(=O)(=O)N2CC3C(=O)C[C@@H](c4ccccc4Cl)N(S(=O)(=O)c4ccc(C)cc4)C3CC2c2ccccc2)cc1 (some centres undefined),8.71%
3,Cc1ccc2nc(N3C(=O)C(O)=C(C(=O)c4ccco4)C3c3cccc(O)c3)sc2c1 (centres undefined),72.6% (active)
4,CC(=O)N1C[C@@H](CO)[C@@H](N(C)C(=O)C(C)(C)C)C[C@H]1c1ccccc1Br,-1.82%
5,Cc1ccc(-n2c(COc3ccccc3)nnc2SCC(=O)Nc2ccc3c(c2)OCCO3)cc1,7.21%
6,O=C(Nc1ccccc1C(=O)O)c1ccc(N2C(=O)C3CC=CCC3C2=O)cc1 (centres undefined),13.8%
7,COc1cc2ccccc2cc1C(=O)Nc1ccc(S(=O)(=O)Nc2cc(C)on2)cc1,67.5% (active)
8,C=CCN1C(C(=O)OC)CN(Cc2cn(Cc3ccccc3)nn2)CCS1(=O)=O (centres undefined),3.76%
9,C=CCN1C(=O)[C@@H](CC(=O)NCCCOCCCC)[C@]2(C(=O)OCC)CCCCC/C=C/12,0.69%
10,COc1ccc(C(N)c2csc(NC(=O)Nc3cccc(C(F)(F)F)c3)n2)cc1 (centres undefined),49.1% (active)
11,COCc1nnc(NC(=O)CS(=O)(=O)Cc2ccccc2)s1,4.38%
12,CCOC(=O)N1CCN(C(=O)C[C@H]2C[C@@]3(C(=O)OC)C(=C[C@H](C(C)(C)C)O[C@@H]3C)N(Cc3ccc(Cl)cc3Cl)C2=O)CC1,7.87%
13,COc1ccc(S(=O)(=O)Nc2cc(C)on2)cc1NC(C)=O,3.85%
14,CN(C(N)=NC(=O)/C=C/c1ccccc1)C(C#Cc1ccccc1)Cc1ccccc1 (centres undefined),3.26%
15,O=C(CCc1ccccc1Cl)Nc1ccc(S(=O)(=O)Nc2nccs2)cc1,44% (active)
16,O=C(NC1CCC1)c1ccc(C#Cc2cccc(F)c2)c[n+]1[O-],1.31%
17,O=C(NCC1(N2CCCCC2)CCCCC1)c1cccc(S(=O)(=O)Nc2ccccc2Cl)c1,16.6%
18,CN(C)S(=O)(=O)c1cccc(C(=O)N/N=C\c2ccco2)c1,3.29%
19,O=C(COC(=O)c1ccc2ncsc2c1)Nc1ccc(Cl)cc1,7.21%
20,COC(=O)c1ccc(CSc2nnc(NC(C)C)s2)cc1,-4.56%
21,Cc1ccc(NC(=O)c2cc(C)nn2-c2ccccc2)c(C)c1,2.01%

row,SMILES,inhibition
1,COc1cc(/C=C2/C(=O)NN(c3cccc(Cl)c3)C2=O)cc(Br)c1O,64% (active)
2,Clc1ccc(C(Cn2ccnc2)OCc2ccsc2Cl)c(Cl)c1 (centres undefined),2.12%
3,CC1=C(C(=O)N(C)C)C(c2ccccc2OC(F)F)NC(=O)N1 (centres undefined),-5.88%
4,CCOc1cc(/C=C2/N=C(c3ccc(C(C)(C)C)cc3)OC2=O)cc(Cl)c1OS(C)(=O)=O,67% (active)
5,COc1ccccc1C1C(C#N)=C(N)Oc2c1c(-c1ccccc1)nn2-c1ccccc1 (centres undefined),54.6% (active)
6,CCOc1ncccc1C(=O)Nc1ccc(S(=O)(=O)Nc2nc(C)cc(C)n2)cc1,16.8%
7,Cc1nnc(SCC(=O)Nc2ccc(S(=O)(=O)Nc3ccc(Cl)nn3)cc2)s1,16.9%
8,Cc1ccc(C)c(-n2c(SCC(=O)O)nc3sc4c(c3c2=O)CCCC4)c1,27.1%
9,CC1CCCN(S(=O)(=O)c2ccc(C(=O)Nc3nnc(-c4ccncc4)o3)cc2)C1 (centres undefined),35% (active)
10,Cc1ccc(S(=O)(=O)N2[C@@H](c3cccc(Cl)c3)C(C(=O)O)=CC[C@H]2c2ccc(Cl)c(Cl)c2)cc1,25.1%
11,CC[C@H](NC(=O)[C@H](Cc1ccccc1)NC(=O)[C@H]1O[C@@H](n2cnc3c(=O)[nH]c(N)nc32)[C@H](O)[C@@H]1O)c1ccccc1,14.3%
12,COc1ccc(NC(=O)CC2COc3ccccc3O2)c(OC)c1 (centres undefined),-0.79%
13,CN(C)S(=O)(=O)c1cccc(-c2nn(-c3ccccc3)cc2/C=C2\SC(=S)N(CC(=O)O)C2=O)c1,63.9% (active)
14,CC(C)NC(=O)c1ccc(Sc2ccccc2)c([N+](=O)[O-])c1,-3.38%
15,CC1CN(S(=O)(=O)c2ccc(C(=O)Nc3sccc3C(N)=O)cc2)CC(C)O1 (centres undefined),11.2%
16,O=C(N/N=C/c1sc(N2CCCCC2)nc1-c1cccs1)c1cccnc1,5.88%
17,COC(=O)C1CN(CCc2ccccc2)CCS(=O)(=O)N1Cc1cccc(Cl)c1 (centres undefined),1.15%
18,CCS(=O)(=O)c1ccc(C(=O)NC)c(Cl)c1Cl,-0.44%
19,CCCCN1C(=O)/C(=C2/C=CC=CN2C)SC1=S,-1.7%
20,COc1ccc(C(=O)OCCN(C)C2CN(Cc3cn(Cc4cccc(C)c4)nn3)S(=O)(=O)C2)cc1OC (centres undefined),0.03%
21,CCOc1ccc(-n2c(SCC(=O)Nc3cc(C)c(NC(=O)c4ccccc4)cc3OC)nnc2-c2cccc(Cl)c2)cc1,12.6%

row,SMILES,inhibition
1,Cc1ccc(-n2ncc3c(Nc4cccc(C(=O)O)c4)ncnc32)cc1,40.9% (active)
2,O=C(c1ccc2c(c1)OCO2)N1CCNc2ccccc2C1,2.38%
3,COc1ccc(SSc2ccc(OC)cc2C(=O)O)c(C(=O)O)c1,2.51%
4,COC(=O)c1cc2c(c3c4ccccc4n(S(=O)(=O)c4cccc(C)c4)c13)C(=O)N(Cc1ccccc1)C2,15.1%
5,C=CCN=C1NC(c2ccccc2)C(C(=O)OC)=C(C)N1Cc1ccc(C(F)(F)F)cc1 (centres undefined),8.06%
6,Cc1cc(=O)[nH]c(SCC(=O)Nc2ccc(F)cc2F)n1,7.71%
7,CCOc1cc(C(=O)Nc2ccc(S(=O)(=O)Nc3cnc4ccccc4n3)cc2)cc(OCC)c1OCC,66.1% (active)
8,Cc1ccc(CSc2nsc(C)c2C#N)cc1,-2.07%
9,O=C(Nc1cc(S(=O)(=O)Nc2ccc(Cl)cc2)ccc1O)c1ccc(F)cc1F,22.4%
10,CC(C)(C)c1ccc(S(=O)(=O)NCC2CCN(C(=O)C(=O)c3cc4ccccc4o3)CC2)cc1,9.84%
11,COC(=O)C1=C(C)N(Cc2ccc(F)cc2)C(=S)NC1c1cccc(Cl)c1 (centres undefined),3.4%
12,Cc1cccc(C(=O)Nc2c(-c3ccc(F)cc3)nc3ncccn23)c1,0.58%
13,CC(=O)c1cc(-c2ccc3ccccc3c2)c(=O)n2c1CCC2,5.03%
14,NC(c1csc(NC(=O)Nc2ccccc2Oc2ccccc2)n1)c1ccccc1Cl (centres undefined),14%
15,O=C(NC1CCCC1)C1CSCCS(=O)(=O)N1Cc1ccccc1 (centres undefined),4%
16,Cc1ccccc1-c1ccc2c(c1)O[C@@H](CN(C)Cc1ccc(C(=O)O)cc1)[C@@H](C)CN([C@H](C)CO)S2(=O)=O,51.3% (active)
17,O=C1/C(=C/c2cccs2)SC(=S)N1C1CCS(=O)(=O)C1 (centres undefined),-0.31%
18,CC(=O)C1=C(O)C(=O)N(c2ccc(S(N)(=O)=O)cc2)C1c1ccccc1F (centres undefined),2.58%
19,O=C(CSc1nnc(SCc2ccc(F)cc2)s1)Nc1ccc(C(=O)O)cc1,24.4%
20,CCOc1ccc(C(=O)Nc2cccc(SC)c2)cc1,-4.59%
21,O=C(CCC1CCCN(Cc2ccc(O)c(Cl)c2)C1)NCc1ccccc1F (centres undefined),-2.68%

row,SMILES,inhibition
1,O=C(CNS(=O)(=O)c1ccccc1F)N1CCN(c2ccccn2)CC1,-0.14%
2,COCc1[nH]nc2c1C(c1ccccc1)N(c1ccccc1)C2=O (centres undefined),-0.7%
3,O=C(CSc1nnc(-c2ccccn2)n1-c1ccc(Cl)cc1)Nc1ccccc1-c1ccccc1,8.25%
4,CC(=O)N(c1ccc2oc(=O)sc2c1)S(=O)(=O)c1ccc(C)cc1,42.4% (active)
5,CCCCCCc1cc2cc(-c3nnc(-c4cccc(OC)c4)o3)c(=O)oc2cc1O,0.83%
6,O=C1Nc2ccccc2OC1CC(=O)N1CCCCCCC1 (centres undefined),4.22%
7,C=CCNc1nc(N)c(C(=C(C#N)C#N)c2ccccc2)s1,35.8% (active)
8,CC(=O)O[C@@]1(C(C)=O)CCC2[C@H]3C=C(C)C4=CC(=O)CC[C@@]4(C)C3CC[C@]21C (some centres undefined),1.96%
9,COc1cccc(Cn2cc(COC(=O)Nc3ccc(F)cc3)nn2)c1,0.76%
10,CCN1CCN(C(=O)N[C@@H](C(=O)N[C@@H]2C(=O)N3C(C(=O)O)=C(CSc4nnnn4C)CS[C@H]23)c2ccc(O)cc2)C(=O)C1=O,8.44%
11,CC(=O)c1ccc(Nc2nc(C(N)c3ccccc3Cl)cs2)cc1 (centres undefined),2.58%
12,O=C(NC(=S)N1CCc2ccccc21)c1ccco1,0.88%
13,COc1ccc(/C=C/C(=O)c2ccc(NS(=O)(=O)c3ccc(C)cc3)cc2)cc1O,43% (active)
14,Cc1c(C(=O)CN2CCOCC2)[nH]c2ccccc12,1.32%
15,C=CCN1[C@@H](Cc2ccccc2)COc2cccc(N3CCSCC3)c2S1(=O)=O,5.53%
16,Cc1c(C)c2c(OCC(=O)NCCCO)cc3c(c2oc1=O)CCC(C)(C)O3,-6.81%
17,Cc1ccc(S(=O)(=O)Nc2nc3ccccc3s2)cc1[N+](=O)[O-],45% (active)
18,COc1cc(C2C(C(=O)c3ccco3)=C(O)C(=O)N2c2cc(C)on2)ccc1OCc1ccccc1 (centres undefined),10.3%
19,COC(=O)c1cc(S(=O)(=O)N2CCN(c3ccccc3C)CC2)cn1C,1.46%
20,OC(c1ccccc1)c1nc(/C=C/c2ccc(C(F)(F)F)cc2)cs1 (centres undefined),3.22%
21,O=C(N/N=C/c1ccsc1)c1cc(O)cc(O)c1,9.53%
